Shown are actives, neighbours in structure and some others; about 13% of the full set was active somewhere.
Sfp PPTase inh: qHTS Assay for Inhibitors of Bacillus subtilis Sfp phosphopantetheinyl transferase (PPTase) | 310,000 compounds, 3.5% hits | AID 1490, 2009 | Potency, µM, most hits filed as inhibitors | Biochemical Sfp PPTase activity, qHTS | 4'-phosphopantetheinyl transferase ffp (Bacillus subtilis), Q9F4F7;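 also: the enzyme is Sfp with the accession as filed and its product quenches rhodamine fluorescence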
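Fluorescence-quenching assay with 15 nM Sfp, 5 uM rhodamine-CoA and 12.5 uM BHQ-2-labelled ybbR peptide in pH 7.6 Hepes/MgCl2 buffer. Enzyme was pre-incubated with compound for 15 min at room temperature. Rate was taken from the 30-min fluorescence change (525/598 nm).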
miR-21 act: qHTS Assay for Modulators of miRNAs and/orActivators of miR-21 | Potency, µM (titrated, usually from 38.3 µM), hits mostly activators | HeLa miR-21 FLuc reporter, luciferase, 48 h | 340,000 tested, under 10 active | AID 2288, 2010;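 also: miR-21 action dims this reporter so a rising signal means less miR-21 action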
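Compounds were titrated across several concentrations (up to approximately 40 uM) and incubated 48 hours with HeLa miR-21-FLuc reporter cells (miR-21 target sequence downstream of FLuc, endogenous miR-21). Readout was firefly luciferase luminescence after lytic detection reagent.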
JMJD2E inh: qHTS Assay for Inhibitors of Human Jumonji Domain Containing 2E (JMJD2E). Lysine-specific demethylase 4E (Homo sapiens), B2RXH2. JMJD2E catalytic domain, FDH-coupled NADH fluorescence (FDH is formaldehyde dehydrogenase). Potency, µM (titrated, usually from 57.1 µM), hits mostly inhibitors. 230,000 compounds, 1.6% hits. AID 2147, 2009; active = well fitted inhibition curve with a large enough effect, not every such curve was filed as active; inconclusive = small, poorly fitted or top-dose-only effect, or another doubt; inactive = no such curve, though single readings can be large or run the other way; also: nearly all actives have a fitted effect of over 50% in size
ALDH1A1 block: qHTS Assay for Inhibitors of Aldehyde Dehydrogenase 1 (ALDH1A1); Aldehyde dehydrogenase 1A1 (Homo sapiens), P00352; Purified ALDH1A1, NADH fluorescence, propionaldehyde substrate; Potency, µM (doses to about 75.3 µM), most hits filed as inhibitors; 220,000 compounds, 7.3% hits; AID 1030, 2008; active = well fitted inhibition curve with a large enough effect, not every such curve was filed as active; inconclusive = small, poorly fitted or top-dose-only effect, or another doubt; inactive = no such curve, though single readings can be large or run the other way
Target sequence (P00352 whole entry, looked up): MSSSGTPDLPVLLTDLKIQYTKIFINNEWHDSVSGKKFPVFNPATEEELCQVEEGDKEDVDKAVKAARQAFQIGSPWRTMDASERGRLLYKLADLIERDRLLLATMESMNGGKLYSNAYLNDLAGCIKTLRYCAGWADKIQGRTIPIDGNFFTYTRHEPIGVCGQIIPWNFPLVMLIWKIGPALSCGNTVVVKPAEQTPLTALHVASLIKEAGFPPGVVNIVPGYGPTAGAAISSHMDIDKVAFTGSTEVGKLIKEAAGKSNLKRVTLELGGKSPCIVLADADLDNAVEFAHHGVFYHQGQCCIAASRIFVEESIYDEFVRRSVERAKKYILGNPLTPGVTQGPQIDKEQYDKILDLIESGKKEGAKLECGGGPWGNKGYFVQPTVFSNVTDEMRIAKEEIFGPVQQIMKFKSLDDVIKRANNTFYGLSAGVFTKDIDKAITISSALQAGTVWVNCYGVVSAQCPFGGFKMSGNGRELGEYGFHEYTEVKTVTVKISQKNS
LMNA splice mod: qHTS Assay for Modulators of Lamin A Splicing | 200,000 compounds, 0.01% hits | HeLa LMNA splicing GFP/RFP minigene ratio, 48 h | Potency, µM (top dose mostly 46.1 µM), hits mostly inhibitors; active = well fitted inhibition curve with a large enough effect in the signal ratio, with a control signal flat, not every such curve was filed as active; inconclusive = small, poorly fitted or top-dose-only effect, or effect the other way, or a change in a side signal; the % refers to the signal ratio
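S3 HeLa stable clones carrying a lamin A-EGFP splicing minigene plus DsRed2 were seeded at 600 cells/well in Opti-MEM with 2% FBS, pin-dosed and incubated 48 h at 37°C. Acumen cytometry (488 nm) gave the GFP/RFP total-intensity ratio.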
G9a inh: qHTS Assay for Inhibitors of Histone Lysine Methyltransferase G9a. Histone-lysine N-methyltransferase EHMT2 (Homo sapiens), Q96KQ7. G9a H3K9 monomethylation, AlphaScreen, 2 h. Potency, µM (series often up to 102 µM), usual class: inhibitors. 350,000 compounds, 8.8% hits. AID 504332, 2011; also: nearly all actives have a fitted effect of over 75% in size
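G9a (20 nM) preincubated 15 min RT with compounds, then 500 nM biotinylated H3K9 peptide and 20 uM SAM added; 2 h RT reaction. Monomethyl-H3K9 product detected by AlphaScreen with anti-H3K9me1 antibody, streptavidin donor and anti-rabbit IgG acceptor beads.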
Numbers stand for hits; . = inactive; ? = inconclusive; / = not tested or not shown; ! = a repeat was not active; [ ] = remark or other dose. Unless noted, calls follow the shape of the dose curve; as a rule, active = well fitted curve in the direction sought with a large enough effect; inconclusive = small, poorly fitted or top-dose-only effect, or another doubt; inactive = no such curve, though single readings can be large; an effect the other way counts as inactive or inconclusive.

SMILES	Sfp PPTase inh	miR-21 act	JMJD2E inh	ALDH1A1 block	LMNA splice mod	G9a inh
Cc1cccc2cc(C(c3nnnn3Cc3ccccc3)N3CCN(C)CC3)c(=O)[nH]c12 (stereo unspecified)	.	.	?	?	.	.
CCOC(=O)N1CCN(C(=O)c2ccc3c(=O)n(CC4CCCO4)c(=S)[nH]c3c2)CC1 (stereo unspecified)	.	.	.	14µM	.	40µM
CCn1cc(CN2CCc3c([nH]c4ccccc34)C2c2cccc(OC)c2OC)c(C)n1 (stereo unspecified)	?	.	.	.	/	/
Cc1ccc(NC(=O)c2ccc(CN3CC(=O)N4CCCCC4C3=O)cc2)cc1 (stereo unspecified)	/	.	/	/	.	.
CC1(C)Cc2nc3sc4c(=O)n(Cc5ccccc5)cnc4c3cc2CS1	.	.	.	?	.	.
COCCCNC(=O)C(C)n1c2ccccc2c2cnn(C)c(=O)c21 (stereo unspecified)	/	.	/	/	/	.
O=C(/C=C/c1ccccc1)c1ccc(O)cc1	.	/	.	.	/	.[2.33 µM]
CCCCC[C@H](O)/C=C/[C@H]1C=CC(=O)[C@@H]1C/C=C\CCCC(=O)O	56µM!	.	.	40µM!	?	35µM!
CN(NC(=S)Nc1ccc(OC(F)F)cc1)C(=S)Nc1ccc(OC(F)F)cc1	.	.	.	.	?	?
CCCCn1c(N)c(N(CCC(C)C)C(=O)C2CCCN(C(=O)c3ccc(Cl)cc3)C2)c(=O)[nH]c1=O (stereo unspecified)	/	/	/	/	/	40µM
CC1(C)CC(=O)C(C(C2=C(O)CC(C)(C)CC2=O)c2ccc([N+](=O)[O-])cc2)C(=O)C1 (stereo unspecified)	17.8µM	.	.	?	.	31.6µM
COC(=O)c1ccc(C(NC(=O)OCc2ccccc2)/C(C)=C/[C@@H](C)C(=O)NCc2cccnc2)cc1 (stereo partly specified)	.	/	.	.	/	/
CCN1/C(=C/C=C/C=C/C=C/c2sc3ccccc3[n+]2CC)Sc2ccccc21	50µM	.	/	/	/	22µM
COc1ccccc1NC(=O)C1=C(C)Nc2c(C(=O)Nc3ccc(F)cc3)cnn2C1c1ccc(Cl)cc1 (stereo unspecified)	/	.	/	/	?	?
COc1cccc(CNC(=O)c2cc(C)nc3c2c(C)nn3-c2ccc(C)cc2)c1	/	.	/	/	.	.
CN1CCN(CC#CCC(O)(c2ccccc2)c2ccccc2)CC1	.	.	.	/	/	71µM
CCOC(=O)c1cc(-c2ccccc2)nn1CCC#N	.	.	.	.	.[9.22 µM]	.
Cc1noc2c1C(c1ccc(N(C)C)cc1)C1=C(CC(C)(C)CC1=O)N2 (stereo unspecified)	.	.	?	22µM	.	?
CNC(=O)[C@H](C)[C@H]1C[C@]1(C)[C@H](NC(=O)OCc1ccccc1)c1ccccc1	.	/	.	7.9µM	/	/
O=C(CSc1n[nH]c(-c2ccncc2)n1)Nc1ccc(Cl)c(C(=O)O)c1	.	.	/	/	/	?
O=c1[nH]c2ccc(NS(=O)(=O)c3ccc4ccccc4c3)cc2[nH]1	.	.	.	.	.	50µM
O=[N+]([O-])c1ccc(C(=Nc2cccc3ccccc23)N2CCOCC2)cc1	.	.	.	.	.	45µM
COc1cccc(OCc2nc3ccccc3n2CCOc2ccc(C)cc2)c1	/	.	/	/	/	.
CCOC(=O)c1c(NC(=S)NC(C)=O)sc(C)c1C	.	.	.	.	.	?
CCOC(=O)/C(=C\C=C1/Sc2ccccc2N1CC)C(C)=O	.	.	.	.	.	?
SMILES	Sfp PPTase inh	miR-21 act	JMJD2E inh	ALDH1A1 block	LMNA splice mod	G9a inh
N#Cc1ccsc1NC(=O)c1cnccn1	50.1µM	.	.	.	.	3.55µM
CCCCCNC(=O)c1ccc(NS(=O)(=O)c2ccc3[nH]c(=O)[nH]c3c2)cc1	.	.	/	/	/	32µM
COc1ccc(Cn2c(=S)[nH]c3cc(OC)c(OC)cc3c2=O)cc1	.	.	.	.	/	.
COc1ccc(NS(=O)(=O)c2ccc3oc(SC4CCOC4=O)nc3c2)cc1 (stereo unspecified)	.	.	.	0.56µM	?	.[12.7 µM]
CCOc1ccc(C(Nc2cccnc2)c2cc(Cl)c3cccnc3c2O)cc1 (stereo unspecified)	?	.	.	1.26µM	/	/
COc1cccc(-c2cn3c(n2)sc2cc(C(=O)NCc4ccccc4F)ccc23)c1	/	.	/	/	.	.
N#Cc1c(-c2ccccc2Cl)cc(-c2ccccc2)[nH]c1=S	.	.	.	10µM	.[9.22 µM]	.
Cc1ccc(C2C(C(=O)c3cc4ccccc4o3)=C(O)C(=O)N2CCN2CCOCC2)o1 (stereo unspecified)	50.1µM	.	?	14.1µM	.	?
Cc1cc(=O)oc2cc(NC(=O)C(C)Oc3ccc(F)cc3)ccc12 (stereo unspecified)	/	/	/	/	/	44.7µM
O=C(NC(=S)Nc1cc(S(=O)(=O)N2CCOCC2)ccc1O)c1ccco1	44.7µM	.	.	25.1µM	/	10µM
CCn1c(CC(C)C)n[nH]c1=S	.	.	.	.	.	/
CN1CCN(CC(=O)Nc2nc(-c3c[nH]c4ccccc34)cs2)CC1	.	.	.	?	/	?
Cc1ccccc1NC(=O)CN1C(=O)C2C3CC(C(Br)C3Br)C2C1=O (stereo unspecified)	56µM	.	.	10µM	.	5µM
CSc1cccc(NC(=S)N(CCC(C)C)C(C)c2ccncc2)c1 (stereo unspecified)	.	.	.	/	/	?
CN1CCN(C(=O)c2ccc3c(c2)N(Cc2ccc(F)cc2)C(=O)c2ccccc2S3=O)CC1 (stereo unspecified)	.	.	/	/	/	.
C[C@@H](C(=O)N[C@@H](CO)Cc1ccccc1)[C@H]1C[C@]1(C)[C@H](NC(=O)OCc1ccccc1)c1ccccc1	.	/	.	7.1µM	/	/
CC(C)(C)c1ccc(C2Sc3ccccc3NC3=C2C(=O)c2ccccc23)cc1 (stereo unspecified)	/	?	/	/	/	10µM
CC(C)Sc1nc2c(c(=O)[nH]c(=O)n2C)n1Cc1ccccc1	.	.	/	/	/	.
COC(=O)c1ccc(-c2ccc(/C=N/N3C(=O)C4C5C=CC(C6CC56)C4C3=O)o2)cc1 (stereo unspecified)	.	.	?	.	?	7.9µM
N#Cc1nc(-c2cccs2)oc1NCc1ccc2c(c1)OCO2	.	.	?	?	?	45µM
COc1cccc(CN2CCN(Cc3cc(OC)c(OC)cc3OC)CC2)c1	56µM	.	/	/	/	45µM
O=Cc1ccccc1OS(=O)(=O)c1ccccc1	.	.	.	13µM	.	.
CCn1c(O)c(/C=N/n2cnnc2)sc1=S	45µM	.	.	.	.	18µM
Cc1ccc(S(=O)(=O)N2CCCC2C(=O)Nc2nc3ccccc3s2)cc1 (stereo unspecified)	.	.	.	.	?	16µM
CCC(C)[C@H](NC(=O)N1CC(=O)Nc2ccccc21)C(=O)N[C@@H](C(=O)O)c1ccccc1 (stereo partly specified)	.	.	/	/	/	79µM
CCCC1C2C(=O)N(c3ccccc3OC)C(=O)C2ON1c1ccccc1 (stereo unspecified)	.	.	.	.	.	.
O=C(CN(c1cc(Cl)ccc1Cl)S(=O)(=O)c1ccccc1)N1CCOCC1	.	.	/	/	/	.
